The values below come from PubChem BioAssay (Tox21).

Structures are written as SMILES. “And” between values parts separate entries of the source, which are not always exact repeats. Identical values can stand only once. Inconclusive results are not listed. The source made the active and inactive calls. Calls come from the whole dose curve; as a rule, active = well fitted inhibition curve with a large enough effect in the repeat runs; inconclusive = weak or mixed curves; inactive = no such curve, though single readings can be large or run the other way.
% is set by controls: 0 for no effect and ±100 for the full control effect; potency is the fitted concentration of half-maximal effect.

Chain of Cytochrome P450 1A2 (Homo sapiens) (P05177 whole entry, looked up): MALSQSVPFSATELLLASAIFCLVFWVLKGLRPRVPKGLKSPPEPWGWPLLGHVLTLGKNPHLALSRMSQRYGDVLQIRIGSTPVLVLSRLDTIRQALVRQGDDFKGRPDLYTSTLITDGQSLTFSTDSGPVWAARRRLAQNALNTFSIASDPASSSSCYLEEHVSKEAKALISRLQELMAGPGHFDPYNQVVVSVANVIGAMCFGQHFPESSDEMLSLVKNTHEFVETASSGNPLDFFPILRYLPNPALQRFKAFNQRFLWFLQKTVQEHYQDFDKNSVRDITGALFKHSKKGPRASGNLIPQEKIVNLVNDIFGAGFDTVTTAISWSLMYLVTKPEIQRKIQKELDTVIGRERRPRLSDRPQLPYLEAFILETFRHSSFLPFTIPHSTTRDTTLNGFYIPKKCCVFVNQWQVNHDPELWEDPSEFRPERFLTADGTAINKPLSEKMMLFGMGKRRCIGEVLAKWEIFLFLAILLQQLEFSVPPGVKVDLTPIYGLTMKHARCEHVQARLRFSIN

This assay deals with Cytochrome P450 1A2 (Homo sapiens) (UniProt P05177). Description: Cytochrome P450 Family 1 Subfamily A Member 2 (CYP1A2) small molecule antagonists: luciferase reporter qHTS assay (AID 1671199). Note: nearly all actives have a fitted effect of over 50% in size. Conditions: P450-Glo CYP1A2 enzyme, luciferin luminescence, 1 h; series mostly up to 53 µM; activity change, negative = inhibition: at the top concentration. In short, it runs like this:
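Human CYP1A2 activity measured with a P450-Glo proluciferin substrate; compounds in DMSO preincubated 10 min at room temperature with enzyme-substrate mix, then NADPH regeneration system added for 1 h. Luciferin detection reagent, 20 min, luminescence read.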
(Reporter assays use an easily measured gene product as a stand-in for the process of interest.)
`CCCCCCC[N+](CC)(CC)CCCCc1ccc(Cl)cc1`: the “activity change, negative = inhibition” value was -10.3% (inactive).
On the same count and under the same terms, for `CS(=O)(=O)CCNCc1ccc(-c2ccc3ncnc(Nc4ccc(OCc5cccc(F)c5)c(Cl)c4)c3c2)o1` the value was -10.7% (inactive).
Regarding `CCCCN(CCCC)c1ccc(C(=O)c2ccccc2C(=O)O)c(O)c1`, the Potency is 63.9 µM (active).
On to `CC[C@H](c1ccc(O)cc1)[C@@H](CC)c1ccc(O)cc1`, for which the “activity change, negative = inhibition” value was -14.6% (inactive).
The same measure, in the same setting: for `COc1cc(-c2ccc(N=C=O)c(OC)c2)ccc1N=C=O` the value was -14.4% (inactive); for `CC(C)OC(=O)c1cc2c(OCC(O)CNC(C)(C)C)cccc2[nH]1` (centres undefined), -30% (inactive).
On the same count and under the same terms, the same measure for `CCCC(=O)OC[C@@H](OC(=O)CCC)[C@@H](OC(=O)CCC)[C@H](Cn1c2nc(=O)[nH]c(=O)c-2nc2cc(C)c(C)cc21)OC(=O)CCC`: -17.8% (inactive); for `C[C@H]1[C@H]2CC[C@H]3[C@@H]4CC=C5C[C@@H](N(C)C)CC[C@]5(C)[C@H]4CC[C@]23CN1C`: 14.3% (inactive).
For the compound `CCCC1O[C@@H]2C[C@H]3[C@@H]4CCC5=CC(=O)C=C[C@]5(C)[C@H]4[C@@H](O)C[C@]3(C)[C@]2(C(=O)CO)O1` (some centres undefined), the Potency result is “inactive”.
Same read-out and setting: for `CN(C/C=C/C#CC(C)(C)C)Cc1cccc2ccccc12` the value was 17.4 µM (active).
With `Cc1onc(-c2c(Cl)cccc2Cl)c1C(=O)N[C@@H]1C(=O)N2[C@@H]1SC(C)(C)[C@@H]2C(=O)O`, the “activity change, negative = inhibition” value is 0.848% (inactive).
As for `N=C1N=C(N)c2cc3ccccc3cc21`, the Potency was 1.78 µM (active).
Take `CCCCCCCCOc1ccccc1C(=O)Nc1ccc(C(=O)OCC[N+](C)(CC)CC)cc1`: the “activity change, negative = inhibition” value is -10.8% (inactive).
With `Nc1nc2ccccc2n1Cc1ccc(F)cc1`, the Potency is 24.5 µM (active).
With `CN(C)CCCOC1(Cc2ccccc2)CCCCCC1`, the “activity change, negative = inhibition” value was -12.1% (inactive).
As to `OCc1c[nH]c2ccccc12`, the Potency was 29.1 µM (active).
Same read-out and setting: for `C/C(=C(/OCCOc1ccc(Cl)cc1)c1ccc(Cl)cc1Cl)n1ccnc1` the value was 2.29 µM (active).
With `Cn1cc(C(=O)[C@@H]2CCc3nc[nH]c3C2)c2ccccc21`, the Potency was 17.4 µM (active).
On the same count and under the same terms, the same measure for `CNCc1cc(F)ccc1Oc1ccc(Cl)c(Cl)c1`: 1 µM (active); for `C[n+]1cc2c3c(ccc2c2ccc4cc5c(cc4c21)OCO5)OCO3`: 12 µM (active).
On the same count and under the same terms, for `COC(=O)C1=C(C)NC(C)=C(C(=O)OCCc2ccc(N3CCN(C(c4ccccc4)c4ccccc4)CC3)cc2)C1c1cccc([N+](=O)[O-])c1` (centres undefined) the value was 14.4 µM (active).
For the compound `Cc1cccc(CN2CCN(C(c3ccccc3)c3ccc(Cl)cc3)CC2)c1` (centres undefined), the “activity change, negative = inhibition” value was -28.9% (inactive).
With `O=c1c(-c2ccccc2)c1-c1ccccc1`, the Potency was 1.15 µM (active).
Still for that read-out and setting: for `Fc1ccc([C@@H]2CCNC[C@H]2COc2ccc3c(c2)OCO3)cc1` the value was 12.9 µM (active); for `COCCCC/C(=N\OCCN)c1ccc(C(F)(F)F)cc1`, 0.204 µM (active).
Same read-out and setting: for `CCCCCCCCOC(=O)c1ccc(O)cc1` the value was 19.9 µM (active) and 12.6 µM (active).
Still for that read-out and setting: for `O=c1[nH]sc2cc(Cl)ccc12` the value was 24.5 µM (active); for `Cc1cc(O)c2ccccc2c1O`, 1.23 µM (active).
As for `COc1ccc(CN2CCN(C(c3ccc(F)cc3)c3ccc(F)cc3)CC2)c(OC)c1OC`, the “activity change, negative = inhibition” value is -23.6% (inactive).
The same measure, in the same setting: for `CCCCCCCCCCCCCCCC[N+](C)(C)CCN(Cc1ccc(OC)cc1)c1ncccn1` the value was -18.9% (inactive).
On to `CC(C)(C)CC(C)(C)c1ccc(O)c(Cc2ccc(Cl)cc2Cl)c1`, for which the Potency is 15.5 µM (active).
Turning to `CC(C)(C)C(=O)OCOC(=O)[C@@H]1N2C(=O)[C@@H](NC(=O)[C@H](N)c3ccccc3)[C@H]2SC1(C)C`, the “activity change, negative = inhibition” value is 4.48% (inactive).
On to `Oc1ccc(Cl)cc1Sc1cc(Cl)ccc1O`, for which the Potency was 35.5 µM (active) and 27.5 µM (active).
As to `CCOC(=O)O[C@]1(C(=O)OCCl)CC[C@H]2[C@@H]3CCC4=CC(=O)C=C[C@]4(C)[C@H]3[C@@H](O)C[C@@]21C`, the “activity change, negative = inhibition” value was 4.03% (inactive).
As for `CCCCC(CC)CN=C(N)NC(N)=NCCCCCCN=C(N)NC(N)=NCC(CC)CCCC` (centres undefined), the Potency is 32.3 µM (active).
On the same count and under the same terms, for `O=C(N/N=C/c1ccccc1O)c1ccncc1` the value was 0.575 µM (active).
`CCC1=C[C@@H]2CN(C1)Cc1c([nH]c3ccccc13)[C@@](C(=O)OC)(c1cc3c(cc1OC)N(C)[C@H]1[C@@](O)(C(=O)OC)[C@H](OC(C)=O)[C@]4(CC)C=CCN5CC[C@]31[C@@H]54)C2`: the “activity change, negative = inhibition” value is -19.3% (inactive).
For the compound `Clc1ccc(C(Cn2ccnc2)OCc2ccc(Sc3ccccc3)cc2)c(Cl)c1` (centres undefined), the Potency is 15.5 µM (active).
The same measure, in the same setting: for `O=C(Nc1cccc([N+](=O)[O-])c1)c1cc2ccccc2cc1O` the value was 3.56 µM (active).
